# Results taken from article PMC11062922 (Nature Chemical Biology, 2023).
# Read-outs that look alike come from different tables or passages of the source.
# Columns and labels:
# Details in all cases: read-out: apparent Kd, n = 1
# [1] = tested on: PAK4
# [2] = tested on: PHKG2
# [3] = tested on: PKN1
# [4] = compound concentrations:100 nM and 1000 nM (sheet 'Lestaurtinib' of Supplementary Table 1),run:Lestaurtinib_02766_R2,Plate:MR027
# [5] = compound concentrations:100 nM and 1000 nM (sheet 'Lestaurtinib' of Supplementary Table 1),run:Lestaurtinib_02768_R1,Plate:MR028
# [6] = compound concentrations:100 nM and 1000 nM (sheet 'Lestaurtinib' of Supplementary Table 1),run:Lestaurtinib_02795_R1,Plate:MR022
# [7] = compound concentrations:100 nM and 1000 nM (sheet 'Lestaurtinib' of Supplementary Table 1),run:Lestaurtinib_02795_R3,Plate:MR022
# [8] = compound concentrations:100 nM and 1000 nM (sheet 'Lestaurtinib' of Supplementary Table 1),run:Lestaurtinib_02896_R3,Plate:MR030
# [9] = compound concentrations:100 nM and 1000 nM (sheet 'Lestaurtinib' of Supplementary Table 1),run:Lestaurtinib_03172_R1,Plate:MR031
# [10] = compound concentrations:100 nM and 1000 nM (sheet 'Lestaurtinib' of Supplementary Table 1),run:Lestaurtinib_03172_R3,Plate:MR031
# [11] = compound concentrations:100 nM and 1000 nM (sheet 'Lestaurtinib' of Supplementary Table 1),run:Lestaurtinib_03252_R1,Plate:MR032
# [12] = compound concentrations:100 nM and 1000 nM (sheet 'Lestaurtinib' of Supplementary Table 1),run:Lestaurtinib_03252_R2,Plate:MR032
# [13] = compound concentrations:100 nM and 1000 nM (sheet 'Lestaurtinib' of Supplementary Table 1),run:Lestaurtinib_03260_R1,Plate:MR033
# [14] = compound concentrations:100 nM and 1000 nM (sheet 'Lestaurtinib' of Supplementary Table 1),run:Lestaurtinib_03260_R2,Plate:MR033
# [15] = compound concentrations:100 nM and 1000 nM (sheet 'Lestaurtinib' of Supplementary Table 1),run:Lestaurtinib_02339_R1,Plate:MR001
# [16] = compound concentrations:100 nM and 1000 nM (sheet 'Lestaurtinib' of Supplementary Table 1),run:Lestaurtinib_02339_R2,Plate:MR001
# [17] = compound concentrations:100 nM and 1000 nM (sheet 'Lestaurtinib' of Supplementary Table 1),run:Lestaurtinib_02364_R1,Plate:MR002
substance,measurement,setting,value
Lestaurtinib,potency estimated from few doses,[1]; [4],23.7 nM
same,potency estimated from few doses,[1]; [5],35.4 nM
same,potency estimated from few doses,"[1]; compound concentrations:100 nM and 1000 nM (sheet 'Lestaurtinib' of Supplementary Table 1),run:Lestaurtinib_02768_R2,Plate:MR028",29.5 nM
same,potency estimated from few doses,"[1]; compound concentrations:100 nM and 1000 nM (sheet 'Lestaurtinib' of Supplementary Table 1),run:Lestaurtinib_02768_R3,Plate:MR028",32.7 nM
same,potency estimated from few doses,[1]; [6],35.1 nM
same,potency estimated from few doses,"[1]; compound concentrations:100 nM and 1000 nM (sheet 'Lestaurtinib' of Supplementary Table 1),run:Lestaurtinib_02795_R2,Plate:MR022",29.7 nM
same,potency estimated from few doses,[1]; [7],113 nM
same,potency estimated from few doses,"[1]; compound concentrations:100 nM and 1000 nM (sheet 'Lestaurtinib' of Supplementary Table 1),run:Lestaurtinib_02802_R3,Plate:MR029",24.8 nM
same,potency estimated from few doses,"[1]; compound concentrations:100 nM and 1000 nM (sheet 'Lestaurtinib' of Supplementary Table 1),run:Lestaurtinib_02896_R1,Plate:MR030",35.9 nM
same,potency estimated from few doses,"[1]; compound concentrations:100 nM and 1000 nM (sheet 'Lestaurtinib' of Supplementary Table 1),run:Lestaurtinib_02896_R2,Plate:MR030",30.1 nM
same,potency estimated from few doses,[1]; [8],36.2 nM
same,potency estimated from few doses,[1]; [9],32.7 nM
same,potency estimated from few doses,"[1]; compound concentrations:100 nM and 1000 nM (sheet 'Lestaurtinib' of Supplementary Table 1),run:Lestaurtinib_03172_R2,Plate:MR031",29.6 nM
same,potency estimated from few doses,[1]; [10],26.1 nM
same,potency estimated from few doses,[1]; [11],43.4 nM
same,potency estimated from few doses,[1]; [12],25.3 nM
same,potency estimated from few doses,[1]; [13],48.6 nM
same,potency estimated from few doses,[1]; [14],48 nM
same,potency estimated from few doses,[2]; [15],838 nM
same,potency estimated from few doses,[2]; [16],142 nM
same,potency estimated from few doses,"[2]; compound concentrations:100 nM and 1000 nM (sheet 'Lestaurtinib' of Supplementary Table 1),run:Lestaurtinib_02339_R3,Plate:MR001",275 nM
same,potency estimated from few doses,[2]; [17],462 nM
same,potency estimated from few doses,"[2]; compound concentrations:100 nM and 1000 nM (sheet 'Lestaurtinib' of Supplementary Table 1),run:Lestaurtinib_02364_R2,Plate:MR002",360 nM
same,potency estimated from few doses,"[2]; compound concentrations:100 nM and 1000 nM (sheet 'Lestaurtinib' of Supplementary Table 1),run:Lestaurtinib_02364_R3,Plate:MR002",574 nM
same,potency estimated from few doses,"[2]; compound concentrations:100 nM and 1000 nM (sheet 'Lestaurtinib' of Supplementary Table 1),run:Lestaurtinib_02367_R1,Plate:MR003",323 nM
same,potency estimated from few doses,"[2]; compound concentrations:100 nM and 1000 nM (sheet 'Lestaurtinib' of Supplementary Table 1),run:Lestaurtinib_02367_R3,Plate:MR003",356 nM
same,potency estimated from few doses,"[2]; compound concentrations:100 nM and 1000 nM (sheet 'Lestaurtinib' of Supplementary Table 1),run:Lestaurtinib_02381_R1,Plate:MR004",137 nM
same,potency estimated from few doses,"[2]; compound concentrations:100 nM and 1000 nM (sheet 'Lestaurtinib' of Supplementary Table 1),run:Lestaurtinib_02381_R2,Plate:MR004",197 nM
same,potency estimated from few doses,"[2]; compound concentrations:100 nM and 1000 nM (sheet 'Lestaurtinib' of Supplementary Table 1),run:Lestaurtinib_02381_R3,Plate:MR004",144 nM
same,potency estimated from few doses,"[2]; compound concentrations:100 nM and 1000 nM (sheet 'Lestaurtinib' of Supplementary Table 1),run:Lestaurtinib_02422_R1,Plate:MR006",213 nM
same,potency estimated from few doses,"[2]; compound concentrations:100 nM and 1000 nM (sheet 'Lestaurtinib' of Supplementary Table 1),run:Lestaurtinib_02422_R2,Plate:MR006",55.3 nM
same,potency estimated from few doses,"[2]; compound concentrations:100 nM and 1000 nM (sheet 'Lestaurtinib' of Supplementary Table 1),run:Lestaurtinib_02437_R1,Plate:MR007",135 nM
same,potency estimated from few doses,"[2]; compound concentrations:100 nM and 1000 nM (sheet 'Lestaurtinib' of Supplementary Table 1),run:Lestaurtinib_02443_R1,Plate:MR009",170 nM
same,potency estimated from few doses,"[2]; compound concentrations:100 nM and 1000 nM (sheet 'Lestaurtinib' of Supplementary Table 1),run:Lestaurtinib_02443_R2,Plate:MR009",193 nM
same,potency estimated from few doses,"[2]; compound concentrations:100 nM and 1000 nM (sheet 'Lestaurtinib' of Supplementary Table 1),run:Lestaurtinib_02443_R3,Plate:MR009",99.2 nM
same,potency estimated from few doses,"[2]; compound concentrations:100 nM and 1000 nM (sheet 'Lestaurtinib' of Supplementary Table 1),run:Lestaurtinib_02473_R1,Plate:MR010",310 nM
same,potency estimated from few doses,"[2]; compound concentrations:100 nM and 1000 nM (sheet 'Lestaurtinib' of Supplementary Table 1),run:Lestaurtinib_02473_R2,Plate:MR010",228 nM
same,potency estimated from few doses,"[2]; compound concentrations:100 nM and 1000 nM (sheet 'Lestaurtinib' of Supplementary Table 1),run:Lestaurtinib_02473_R3,Plate:MR010",159 nM
same,potency estimated from few doses,"[2]; compound concentrations:100 nM and 1000 nM (sheet 'Lestaurtinib' of Supplementary Table 1),run:Lestaurtinib_02482_R1,Plate:MR011",197 nM
same,potency estimated from few doses,"[2]; compound concentrations:100 nM and 1000 nM (sheet 'Lestaurtinib' of Supplementary Table 1),run:Lestaurtinib_02482_R2,Plate:MR011",501 nM
same,potency estimated from few doses,"[2]; compound concentrations:100 nM and 1000 nM (sheet 'Lestaurtinib' of Supplementary Table 1),run:Lestaurtinib_02482_R3,Plate:MR011",248 nM
same,potency estimated from few doses,"[2]; compound concentrations:100 nM and 1000 nM (sheet 'Lestaurtinib' of Supplementary Table 1),run:Lestaurtinib_02496_R1,Plate:MR013",115 nM
same,potency estimated from few doses,"[2]; compound concentrations:100 nM and 1000 nM (sheet 'Lestaurtinib' of Supplementary Table 1),run:Lestaurtinib_02496_R2,Plate:MR013",362 nM
same,potency estimated from few doses,"[2]; compound concentrations:100 nM and 1000 nM (sheet 'Lestaurtinib' of Supplementary Table 1),run:Lestaurtinib_02496_R3,Plate:MR013",182 nM
same,potency estimated from few doses,"[2]; compound concentrations:100 nM and 1000 nM (sheet 'Lestaurtinib' of Supplementary Table 1),run:Lestaurtinib_02566_R1,Plate:MR014",309 nM
same,potency estimated from few doses,"[2]; compound concentrations:100 nM and 1000 nM (sheet 'Lestaurtinib' of Supplementary Table 1),run:Lestaurtinib_02566_R2,Plate:MR014",151 nM
same,potency estimated from few doses,"[2]; compound concentrations:100 nM and 1000 nM (sheet 'Lestaurtinib' of Supplementary Table 1),run:Lestaurtinib_02566_R3,Plate:MR014",182 nM
same,potency estimated from few doses,"[2]; compound concentrations:100 nM and 1000 nM (sheet 'Lestaurtinib' of Supplementary Table 1),run:Lestaurtinib_02572_R1,Plate:MR015",92 nM
same,potency estimated from few doses,"[2]; compound concentrations:100 nM and 1000 nM (sheet 'Lestaurtinib' of Supplementary Table 1),run:Lestaurtinib_02572_R2,Plate:MR015",444 nM
same,potency estimated from few doses,"[2]; compound concentrations:100 nM and 1000 nM (sheet 'Lestaurtinib' of Supplementary Table 1),run:Lestaurtinib_02584_R1,Plate:MR017",215 nM
same,potency estimated from few doses,"[2]; compound concentrations:100 nM and 1000 nM (sheet 'Lestaurtinib' of Supplementary Table 1),run:Lestaurtinib_02584_R2,Plate:MR017",239 nM
same,potency estimated from few doses,"[2]; compound concentrations:100 nM and 1000 nM (sheet 'Lestaurtinib' of Supplementary Table 1),run:Lestaurtinib_02606_R1,Plate:MR019",197 nM
same,potency estimated from few doses,"[2]; compound concentrations:100 nM and 1000 nM (sheet 'Lestaurtinib' of Supplementary Table 1),run:Lestaurtinib_02606_R2,Plate:MR019",175 nM
same,potency estimated from few doses,"[2]; compound concentrations:100 nM and 1000 nM (sheet 'Lestaurtinib' of Supplementary Table 1),run:Lestaurtinib_02606_R3,Plate:MR019",636 nM
same,potency estimated from few doses,"[2]; compound concentrations:100 nM and 1000 nM (sheet 'Lestaurtinib' of Supplementary Table 1),run:Lestaurtinib_02624_R1,Plate:MR020",390 nM
same,potency estimated from few doses,"[2]; compound concentrations:100 nM and 1000 nM (sheet 'Lestaurtinib' of Supplementary Table 1),run:Lestaurtinib_02624_R3,Plate:MR020",244 nM
same,potency estimated from few doses,"[2]; compound concentrations:100 nM and 1000 nM (sheet 'Lestaurtinib' of Supplementary Table 1),run:Lestaurtinib_02724_R1,Plate:MR021",270 nM
same,potency estimated from few doses,"[2]; compound concentrations:100 nM and 1000 nM (sheet 'Lestaurtinib' of Supplementary Table 1),run:Lestaurtinib_02724_R2,Plate:MR021",239 nM
same,potency estimated from few doses,"[2]; compound concentrations:100 nM and 1000 nM (sheet 'Lestaurtinib' of Supplementary Table 1),run:Lestaurtinib_02724_R3,Plate:MR021",180 nM
same,potency estimated from few doses,"[2]; compound concentrations:100 nM and 1000 nM (sheet 'Lestaurtinib' of Supplementary Table 1),run:Lestaurtinib_02741_R1,Plate:MR023",372 nM
same,potency estimated from few doses,"[2]; compound concentrations:100 nM and 1000 nM (sheet 'Lestaurtinib' of Supplementary Table 1),run:Lestaurtinib_02741_R2,Plate:MR023",355 nM
same,potency estimated from few doses,"[2]; compound concentrations:100 nM and 1000 nM (sheet 'Lestaurtinib' of Supplementary Table 1),run:Lestaurtinib_02741_R3,Plate:MR023",301 nM
same,potency estimated from few doses,"[2]; compound concentrations:100 nM and 1000 nM (sheet 'Lestaurtinib' of Supplementary Table 1),run:Lestaurtinib_02748_R1,Plate:MR024",208 nM
same,potency estimated from few doses,"[2]; compound concentrations:100 nM and 1000 nM (sheet 'Lestaurtinib' of Supplementary Table 1),run:Lestaurtinib_02748_R3,Plate:MR024",211 nM
same,potency estimated from few doses,"[2]; compound concentrations:100 nM and 1000 nM (sheet 'Lestaurtinib' of Supplementary Table 1),run:Lestaurtinib_02765_R1,Plate:MR026",637 nM
same,potency estimated from few doses,"[2]; compound concentrations:100 nM and 1000 nM (sheet 'Lestaurtinib' of Supplementary Table 1),run:Lestaurtinib_02765_R2,Plate:MR026",849 nM
same,potency estimated from few doses,"[2]; compound concentrations:100 nM and 1000 nM (sheet 'Lestaurtinib' of Supplementary Table 1),run:Lestaurtinib_02765_R3,Plate:MR026",487 nM
same,potency estimated from few doses,"[2]; compound concentrations:100 nM and 1000 nM (sheet 'Lestaurtinib' of Supplementary Table 1),run:Lestaurtinib_02766_R1,Plate:MR027",440 nM
same,potency estimated from few doses,[2]; [4],170 nM
same,potency estimated from few doses,[2]; [5],124 nM
same,potency estimated from few doses,[2]; [6],217 nM
same,potency estimated from few doses,[2]; [7],347 nM
same,potency estimated from few doses,"[2]; compound concentrations:100 nM and 1000 nM (sheet 'Lestaurtinib' of Supplementary Table 1),run:Lestaurtinib_02802_R2,Plate:MR029",197 nM
same,potency estimated from few doses,[2]; [8],250 nM
same,potency estimated from few doses,[2]; [9],153 nM
same,potency estimated from few doses,[2]; [10],213 nM
same,potency estimated from few doses,[2]; [11],635 nM
same,potency estimated from few doses,[2]; [12],91.1 nM
same,potency estimated from few doses,[2]; [13],321 nM
same,potency estimated from few doses,[2]; [14],323 nM
same,potency estimated from few doses,"[2]; compound concentrations:100 nM and 1000 nM (sheet 'Lestaurtinib' of Supplementary Table 1),run:Lestaurtinib_03260_R3,Plate:MR033",212 nM
same,potency estimated from few doses,[3]; [15],424 nM
same,potency estimated from few doses,[3]; [16],316 nM
same,potency estimated from few doses,[3]; [17],497 nM
